Bioassay records (PubChem)
The sample as a whole holds a higher share of hits than the screen did.
S1P2 antag: blocks the human S1P2 receptor. AID 736. O95136. cell-based S1P2 antagonist assay, inhibition at 5 uM. 0.21% of 97,000 active. inhibition, % at 5 µM; in the data active = inhibition above about 45%;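 note: CRE beta-lactamase reporter cells expressing human S1P2 stimulated with S1P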
S1P2 ag: S1P2 (human) receptor agonism. O95136. S1P2-expressing cell line, agonist reporter read-out. activation, % at 4.5 µM. 0.46% of 97,000 active. AID 729; in the data active = activation above about 16%
GALR2 antag: blocks the human galanin receptor 2 | GALR2-expressing cells, antagonist mode | inhibition, % at 4 µM | 0.39% of 140,000 active | AID 828; in the data active = inhibition above about 27%;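 note: cells stimulated with galanin 1-16 at roughly its EC80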
Target sequence (O43603 whole entry, looked up): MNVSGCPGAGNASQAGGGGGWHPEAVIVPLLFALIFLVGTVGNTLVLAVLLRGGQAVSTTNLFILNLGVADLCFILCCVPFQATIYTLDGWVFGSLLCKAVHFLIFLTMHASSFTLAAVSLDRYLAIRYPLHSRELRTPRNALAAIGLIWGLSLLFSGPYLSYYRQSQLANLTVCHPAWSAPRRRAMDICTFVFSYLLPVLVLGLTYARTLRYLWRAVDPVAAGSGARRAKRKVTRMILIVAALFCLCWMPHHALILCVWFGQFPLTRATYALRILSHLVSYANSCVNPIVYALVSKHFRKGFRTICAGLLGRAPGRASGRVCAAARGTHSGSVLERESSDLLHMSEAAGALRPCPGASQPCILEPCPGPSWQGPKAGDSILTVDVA
PostGolgi yeast: growth inhibition of a yeast mutant, post-Golgi transport screen | inhibition, % at 10 µM | post-Golgi transport phenotypic cell assay | 0.9% of 98,000 active;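 note: yeast cells grown in 1536-well plates; yeast grown about 18 h at 30C before absorbance read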
GALR2 agonist: GALR2 (human) receptor agonism. O43603. 0.48% of 140,000 active. AID 803. activation, % (concentration not given with the values). GALR2-expressing cells, agonist activation read-out; in the data active = activation above about 5%, passing the limit was not always enough
PostGolgi ctrl: inhibits growth of the yeast control strain; efflux-deficient yeast background strain, growth absorbance A615, 16 h; inhibition, % at 10 µM; 5% of 98,000 active
Numbers stand for hits; . = inactive; / = no result shown. Cut-off read from the data, not from the text of the source, unless noted: active = inhibition above about 30%; inactive = the rest.

SMILES	S1P2 antag	S1P2 ag	GALR2 antag	PostGolgi yeast	GALR2 agonist	PostGolgi ctrl
CC(c1ccccc1F)n1cc(C(=O)Nc2ccc3nc[nH]c3c2)nn1 (centres undefined)	.	.	.	.	.	30
CCCC1(CCC)C(=O)NC(=Nc2ccccc2)NC1=O	.	.	.	.	.	.
Cc1ccc(Cn2nnnc2CN2CCC(n3nnc4cc(C(F)(F)F)ccc43)CC2)cc1	.	.	.	.	.	62
O=C(Nc1ccc2c(c1)OCO2)c1cn(Cc2ccc(F)cc2)nn1	.	.	.	.	.	.
CCCCn1c(O)c(C(CC)=NC(C)c2ccccc2)c(=O)[nH]c1=O (centres undefined)	.	.	.	.	.	52
O=c1[nH]c(=O)n(C2CCCCCC2)c(O)c1C=NC1CCN(Cc2ccccc2)CC1	.	.	.	.	.	.
Nc1ccncc1	/	/	.	/	.	/
Cc1cc(N2C(=O)C3CCCN3C2c2sccc2C)no1 (centres undefined)	.	.	.	36	.	.
O=P(NS(=O)(=O)c1ccc(Cl)cc1)(Oc1ccccc1)Oc1ccccc1	.	.	.	/	.	/
CCOC(=O)N(CC)c1ccc(C(O)(C(=O)OCC)C(F)(F)F)cc1 (centres undefined)	/	/	.	.	.	.
CCCC(=O)NC(Oc1ccccc1Cl)C(Cl)(Cl)Cl (centres undefined)	.	.	.	.	.	.
FC(F)(F)c1ccc2c(c1)nnn2C1CCN(Cc2nnnn2Cc2ccccc2)CC1	/	/	.	.	.	.
CCC(C)N1C(=O)NC(=O)C2(Cc3c(ccc4ccccc34)N(C)C2)C1=O (centres undefined)	.	.	.	.	.	33
O=C1NC(=O)N(c2ccccc2)C(=O)/C1=C/c1ccc(Sc2ccccc2)o1	47	.	.	.	.	.
O=c1[nH]c(=S)n(C2CC2)c(O)c1C=Nc1cccc(C(F)(F)F)c1	/	/	.	/	.	/
O=S(=O)(c1ccc(Cl)cc1)N1CC1c1ccccc1 (centres undefined)	/	/	.	/	.	/
CCOC(=O)C(O)(c1ccc(N(CC)S(=O)(=O)c2ccccc2)cc1)C(F)(F)F (centres undefined)	.	.	.	.	.	39
N#CC1=C(N)Oc2c(c(=O)oc3ccccc23)C1c1ccncc1 (centres undefined)	.	.	.	.	.	.
Oc1c(Br)cc(Br)cc1Oc1ccc(Br)cc1Br	/	/	.	/	.	/
O=c1[nH]c(=S)n(CCC2=CCCCC2)c(O)c1C=NC1CCN(Cc2ccccc2)CC1	.	.	.	37	.	94
OC(COCc1ccc(Cl)cc1)CN1CC=C(c2ccccc2)CC1 (centres undefined)	/	/	.	63	.	.
CC(C)CC1C(C#N)=C(N)Oc2c1c(=O)oc1ccccc21 (centres undefined)	.	.	.	.	.	41
CCCCC1(CCCC)C(=O)NC(=Nc2cccc(C)c2)NC1=O	.	.	.	47	.	.
Cc1ccc(N2CCN(CCc3ccccc3)CC2)cc1	.	.	.	.	.	43
CNC(=O)OCCc1n(C)cc[n+]1C	/	/	.	/	.	/
SMILES	S1P2 antag	S1P2 ag	GALR2 antag	PostGolgi yeast	GALR2 agonist	PostGolgi ctrl
CCCCCCCSc1cc(OC)c(CCNC)cc1OC	.	.	.	.	.	49
COc1cc2[nH]c(=O)n(-c3ccccc3)c(=O)c2cc1OC	.	.	.	31	.	.
O=C(Nc1ccc(Cl)cc1)Nc1nccs1	.	53	.	.	.	.
O=C1CC(C(=O)N2CCC3(CC2)OCCO3)CN1CCc1ccccc1 (centres undefined)	.	.	.	.	.	32
CCCCn1c(O)c(C(C)=NCCc2ccccc2)c(=O)[nH]c1=O	.	.	.	.	.	31
N#CCCn1cc(C(=O)Nc2ccccc2Br)c(-c2ccc3c(c2)OCCO3)n1	/	/	.	/	.	/
C=CCn1c(O)c(C(CC)=NC(C)c2ccccc2)c(=O)[nH]c1=O (centres undefined)	.	.	.	.	.	40
CCn1c(O)c(C=Nc2ccc(N3CCOCC3)c(Br)c2)c(=O)n(CC)c1=S	.	.	.	.	.	37
O=c1[nH]c(=O)n(Cc2ccco2)c(O)c1/C=N/N1CCCCC1	/	/	.	/	.	/
CN1C(=O)/C(=C/c2cccn2-c2ccc3ccccc3c2)C(=O)NC1=S	.	.	.	98	.	.
O=C(O)[C@H]1C[C@@H]1[C@H](NP(=O)(c1ccccc1)c1ccccc1)c1ccccc1	/	/	.	/	.	/
Cc1cccc(N2CCN(CCc3ccccc3)CC2)c1C	.	.	.	.	.	.
